From PubChem BioAssay
Calls of active or inactive are those of the source.

Columns and labels:
[1] = small molecules captured by biotinylated probe aFSTL3 – biochemical, small-molecule microarray, fluorescence 635/667, stem cell growth factor project, primary screen (AID 1064); conditions: higher = more signal;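 also: measures binding of the biotinylated anti-FSTL3 antibody to printed compounds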
[2] = binders from COS7 lysate, DM2A8 probe, primary screen, torsin A project, cell lysate, small-molecule microarray, fluorescence 635/667 (AID 1065); conditions: higher = more signal, COS7 lysate expressing mutant human TOR1A
[3] = small molecules captured by biotinylated probe aFGF2 – biochemical, small-molecule microarray, fluorescence 635/667, stem cell growth factor project, primary screen (AID 1067); conditions: higher = more signal;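 also: measures binding of biotinylated aFGF2 protein to printed compounds on slides; z-score merges feature fluorescence and signal-to-noise across triplicate slides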
[4] = small molecules captured by biotinylated probe aFGF10 – biochemical, small-molecule microarray, fluorescence 635/667, stem cell growth factor project, primary screen (AID 1071); conditions: higher = more signal;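 also: score merges 667 nm spot intensity and signal to noise from triplicate slides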
[5] = biological target: Neurogenic locus notch homolog protein 2 (Homo sapiens) (UniProt Q04721); experiment: small molecules binding Notch2 protein – biochemical, small-molecule microarray, 635 nm fluorescence, stem cell growth factors, primary screen (AID 1073); conditions: higher = more signal
[6] = biological target: Pro-neuregulin-1, membrane-bound isoform (Homo sapiens) (UniProt Q02297); experiment: small molecules binding neuregulin-1 protein – biochemical, small-molecule microarray, fluorescence 635/667, psychiatric disease protein project, primary screen (AID 1075); conditions: NRG1 binding, 635 nm fluorescence, higher = more signal;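 also: score combines 667 nm spot fluorescence with signal to noise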
[7] = system: Neuregulin-1 EGF-like domain; experiment: small molecules binding NRG1 EGF domain – biochemical, small-molecule microarray, 635 nm fluorescence, primary screen (AID 1081); conditions: higher = more signal;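 also: binding of the protein to compounds printed on small-molecule microarray slides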
[8] = FRG1 expression reporter modulators in myotubes – cell-based, C2C12 myotubes, firefly/Renilla luciferase, luminescence, FRG1 inhibition for FSHD, primary screen (AID 1084); conditions: FRG1 promoter luciferase, higher = more signal, called active from +8 up or from −8 down
[9] = small molecules captured by biotinylated probe aFST – biochemical, small-molecule microarray, fluorescence 635/667, stem cell growth factor project, primary screen (AID 1086); conditions: higher = more signal;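 also: score merges 667 nm fluorescence with signal-to-noise of each printed compound spot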
[10] = binders of probe aHhip on microarray, primary screen, stem cell growth factor project, biochemical, small-molecule microarray, fluorescence 635/667 (AID 1087); conditions: higher = more signal;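 also: score merges spot fluorescence at 667nm with spot signal to noise ratio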

Neurogenic locus notch homolog protein 2 (Homo sapiens), sequence (Q04721 whole entry, looked up, canonical isoform): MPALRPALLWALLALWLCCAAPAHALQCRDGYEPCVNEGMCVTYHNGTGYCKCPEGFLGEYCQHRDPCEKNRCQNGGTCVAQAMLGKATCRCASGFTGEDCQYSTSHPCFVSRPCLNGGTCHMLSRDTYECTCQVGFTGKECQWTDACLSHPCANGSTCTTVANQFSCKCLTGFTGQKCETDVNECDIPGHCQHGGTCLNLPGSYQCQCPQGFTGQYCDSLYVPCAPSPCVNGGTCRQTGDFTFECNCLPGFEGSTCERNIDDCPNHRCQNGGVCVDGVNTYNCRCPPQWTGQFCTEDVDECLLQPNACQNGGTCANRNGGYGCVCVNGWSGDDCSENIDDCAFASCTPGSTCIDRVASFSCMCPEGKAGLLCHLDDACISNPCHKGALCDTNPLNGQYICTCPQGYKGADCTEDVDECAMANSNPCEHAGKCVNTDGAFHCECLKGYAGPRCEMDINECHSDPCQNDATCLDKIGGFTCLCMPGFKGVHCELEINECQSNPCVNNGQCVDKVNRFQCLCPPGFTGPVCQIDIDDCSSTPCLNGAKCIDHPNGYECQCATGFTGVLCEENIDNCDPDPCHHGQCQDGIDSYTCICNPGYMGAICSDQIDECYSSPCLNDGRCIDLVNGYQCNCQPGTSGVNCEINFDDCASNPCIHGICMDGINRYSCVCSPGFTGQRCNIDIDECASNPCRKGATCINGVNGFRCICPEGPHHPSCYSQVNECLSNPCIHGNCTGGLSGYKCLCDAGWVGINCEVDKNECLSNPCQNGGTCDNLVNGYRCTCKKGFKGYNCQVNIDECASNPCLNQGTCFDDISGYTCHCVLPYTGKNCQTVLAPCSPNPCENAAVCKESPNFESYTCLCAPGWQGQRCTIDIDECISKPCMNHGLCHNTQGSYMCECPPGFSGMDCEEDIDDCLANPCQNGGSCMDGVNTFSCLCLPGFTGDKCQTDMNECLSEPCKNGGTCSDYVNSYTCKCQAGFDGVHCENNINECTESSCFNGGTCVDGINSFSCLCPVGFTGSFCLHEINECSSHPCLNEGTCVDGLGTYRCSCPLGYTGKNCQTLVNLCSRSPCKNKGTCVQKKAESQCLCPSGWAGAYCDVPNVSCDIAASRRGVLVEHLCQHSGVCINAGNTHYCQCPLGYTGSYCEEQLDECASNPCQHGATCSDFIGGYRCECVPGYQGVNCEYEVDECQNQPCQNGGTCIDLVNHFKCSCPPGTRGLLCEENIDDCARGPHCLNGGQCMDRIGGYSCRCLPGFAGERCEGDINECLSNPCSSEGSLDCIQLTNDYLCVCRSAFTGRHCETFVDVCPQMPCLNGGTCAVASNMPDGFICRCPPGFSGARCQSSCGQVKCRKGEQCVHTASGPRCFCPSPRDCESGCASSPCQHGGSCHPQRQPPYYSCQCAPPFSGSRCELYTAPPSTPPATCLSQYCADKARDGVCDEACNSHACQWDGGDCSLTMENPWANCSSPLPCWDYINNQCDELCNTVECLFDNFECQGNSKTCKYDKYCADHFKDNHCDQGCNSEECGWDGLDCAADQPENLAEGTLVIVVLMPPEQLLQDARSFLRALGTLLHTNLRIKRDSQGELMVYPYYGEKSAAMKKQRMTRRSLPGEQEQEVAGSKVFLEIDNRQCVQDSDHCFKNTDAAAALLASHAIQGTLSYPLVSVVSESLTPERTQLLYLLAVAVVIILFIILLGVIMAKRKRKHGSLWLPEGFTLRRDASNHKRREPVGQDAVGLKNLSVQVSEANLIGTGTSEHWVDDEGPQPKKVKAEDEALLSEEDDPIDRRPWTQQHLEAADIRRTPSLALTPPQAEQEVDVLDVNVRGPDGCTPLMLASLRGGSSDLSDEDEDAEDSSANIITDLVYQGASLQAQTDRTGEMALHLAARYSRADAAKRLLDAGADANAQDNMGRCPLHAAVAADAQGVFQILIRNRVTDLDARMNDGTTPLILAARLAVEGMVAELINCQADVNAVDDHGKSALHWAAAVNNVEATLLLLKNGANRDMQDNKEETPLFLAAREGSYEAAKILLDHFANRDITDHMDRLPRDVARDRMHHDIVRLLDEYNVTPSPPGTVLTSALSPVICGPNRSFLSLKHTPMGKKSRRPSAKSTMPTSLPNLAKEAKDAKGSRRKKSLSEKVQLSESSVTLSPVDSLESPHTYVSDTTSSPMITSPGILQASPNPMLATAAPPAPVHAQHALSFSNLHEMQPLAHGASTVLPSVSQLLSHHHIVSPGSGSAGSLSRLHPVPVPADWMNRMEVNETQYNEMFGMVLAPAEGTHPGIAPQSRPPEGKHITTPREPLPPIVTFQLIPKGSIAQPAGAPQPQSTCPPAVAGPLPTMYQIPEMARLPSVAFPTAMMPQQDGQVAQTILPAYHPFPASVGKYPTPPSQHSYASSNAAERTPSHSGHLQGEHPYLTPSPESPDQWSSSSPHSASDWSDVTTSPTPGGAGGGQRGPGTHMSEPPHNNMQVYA
Pro-neuregulin-1, membrane-bound isoform (Homo sapiens), sequence (Q02297 whole entry, looked up, the tested form may be a part, canonical isoform): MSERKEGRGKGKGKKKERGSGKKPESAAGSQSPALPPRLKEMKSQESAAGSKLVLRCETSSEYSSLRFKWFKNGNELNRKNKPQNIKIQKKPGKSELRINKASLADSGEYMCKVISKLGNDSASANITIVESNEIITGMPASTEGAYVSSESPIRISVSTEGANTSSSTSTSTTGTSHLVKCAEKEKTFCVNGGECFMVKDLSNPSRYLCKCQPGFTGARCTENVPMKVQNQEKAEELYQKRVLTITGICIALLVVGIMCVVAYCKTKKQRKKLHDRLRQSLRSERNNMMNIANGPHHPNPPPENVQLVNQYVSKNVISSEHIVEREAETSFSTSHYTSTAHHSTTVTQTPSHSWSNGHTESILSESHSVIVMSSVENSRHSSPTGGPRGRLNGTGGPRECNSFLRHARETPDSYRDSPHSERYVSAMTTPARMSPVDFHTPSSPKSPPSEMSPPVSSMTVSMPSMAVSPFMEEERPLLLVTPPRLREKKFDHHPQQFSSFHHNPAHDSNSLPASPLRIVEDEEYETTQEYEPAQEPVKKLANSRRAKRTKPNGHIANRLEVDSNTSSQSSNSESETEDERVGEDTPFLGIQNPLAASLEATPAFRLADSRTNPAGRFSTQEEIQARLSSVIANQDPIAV

Row | Compound | composite z-score [1] | composite z-score [2] | composite z-score [3] | composite z-score [4] | composite z-score [5] | composite z-score [6] | composite z-score [7] | z-score [8] | composite z-score [9] | composite z-score [10]
1 | CC(C)(C)N1C(=O)[C@H]2[C@H]3[C@H](O)[C@H](O)CC(=NNC(=O)OCc4ccccc4)[C@H]3CC[C@H]2C1=O | -0.642 | 0.0714 | -0.0684 | 0.559 | 0.389 | 0.26 | 0.748 | -0.0034 (inactive) | -0.0777 | -0.169
2 | CC(C)(C)N1C(=O)[C@H]2[C@H]3[C@H](O)[C@H](O)CC(=NOC[C@@H](O)COCc4ccco4)[C@@H]3CC[C@H]2C1=O | 0.812 | 0.152 | -0.0193 | 0.112 | 0.0503 | -0.0263 | -0.214 | 0.528 (inactive) | -0.0115 | -0.0994
3 | CC(CCC(=O)OC[C@H]1O[C@H](C#Cc2ccccc2)C=C[C@@H]1Oc1ccc(C)cc1)=NOC[C@@H](C)[C@H](OCc1ccccc1)C(C)C | -0.205 | -0.0926 | -0.121 | -0.122 | -0.67 | -1.01 | -1.05 | -0.234 (inactive) | -0.114 | -0.175
4 | CC(CCC(=O)OC[C@H]1O[C@H](C#Cc2ccccc2)C=C[C@@H]1Oc1ccc(C)cc1)=NOC(C)CN1CCCCc2nc(C)c(C)cc21 (stereo not given in full) | -0.172 | -0.116 | -0.211 | -0.12 | -0.565 | 0.904 | -0.491 | 0.49 (inactive) | -0.697 | -0.143
5 | COc1ccc(COC(=O)NN=C2C[C@@H](O)[C@@H](O)[C@@H]3[C@@H]4C(=O)N([C@@H](C)c5ccccc5)C(=O)[C@@H]4CC[C@@H]23)cc1 | -0.513 | 0.419 | -0.114 | 0.042 | 0.199 | 0.0605 | -0.38 | 0.497 (inactive) | 0.275 | -0.0994
6 | COC(=O)[C@H](C)NC(=O)CC=C[C@@H](C)[C@@H]1C=C[C@H](O)[C@@H](CO)O1 | -0.636 | 0.677 | -0.134 | 0.538 | 0.0931 | -0.419 | 0.655 | 0.439 (inactive) | 0.258 | -0.0645
7 | CCN1C(=O)[C@H]2[C@H]3[C@H](O)[C@H](O)CC(=NOC[C@@H](O)COCc4ccco4)[C@H]3CC[C@H]2C1=O | -0.905 | 2.38 | -0.318 | -1.68 | -0.886 | -0.502 | 0.456 | -0.172 (inactive) | -0.104 | 0.0578
8 | COc1ccc(COC(=O)NN=C2C[C@@H](O)[C@@H](O)[C@@H]3[C@@H]4C(=O)N(C[C@@H]5CCCO5)C(=O)[C@@H]4CC[C@@H]23)cc1 | -0.227 | 0.359 | -0.156 | 0.878 | -0.0739 | 0.393 | 0.775 | -0.913 (inactive) | 0.0269 | -0.117
9 | O=C1[C@H]2CCn3c(=O)n(Cc4cc5c(cc4Cl)OCO5)c(=O)n3[C@H]2[C@H](O)[C@@H]2O[C@H]12 | 1.24 | -0.0222 | -0.162 | -0.244 | -0.382 | -0.156 | 0.801 | -0.162 (inactive) | -0.332 | 0.0156
10 | CC(C)=CCCC(C)=CCON=C1C[C@@H](O)[C@@H](O)[C@@H]2[C@@H]3C(=O)N([C@@H](C)c4ccccc4)C(=O)[C@@H]3CC[C@@H]12 | -0.465 | -0.0543 | -0.0493 | 0.374 | 0.449 | 0.137 | 0.661 | -0.366 (inactive) | 0.11 | -0.249
11 | C[C@@H]1CC[C@H]2C(=O)OC(CN3C(=O)c4ccccc4C3=O)CN2[C@H]1c1ccc(Br)cc1 (stereo not given in full) | -0.138 | 1 | -0.133 | 0.0468 | 0.315 | 0.48 | -0.429 | 1.11 (inactive) | 0.362 | -0.132
12 | CC(CCN1CCCCc2nc(C)c(C)cc21)=NOC[C@@H](O)[C@H]1O[C@@H]2OC(C)(C)O[C@@H]2[C@H]1O | -0.368 | 0.454 | -0.138 | 0.188 | -0.224 | 0.459 | 0.0465 | 0.442 (inactive) | -0.346 | -0.136
13 | COC(=O)CC=C1c2ccccc2[C@H](OC)[C@H]1C | -0.033 | -0.113 | -0.0044 | 0.234 | -0.0929 | -0.395 | -0.293 | 0.009 (inactive) | 0.137 | -0.0296
14 | CC(C)CON=C1C[C@@H](O)[C@@H](O)[C@@H]2[C@@H]3C(=O)N(Cc4ccccc4)C(=O)[C@@H]3CC[C@H]12 | -0.467 | 0.0791 | -0.143 | -0.0185 | 0.587 | 0.349 | 0.0796 | 0.602 (inactive) | -0.153 | -0.204
15 | COC(=O)[C@@H]1CC[C@H](C)[C@@H](c2ccc(C)cc2)N1C(=O)c1ccc(C=NOC[C@H]2O[C@H](c3ccccc3)C=C[C@@H]2Oc2ccc(OC)cc2)cc1 | -0.462 | -0.24 | -0.154 | 0.217 | -0.0637 | 0.0379 | -0.631 | 0.434 (inactive) | 0.044 | -0.191
16 | CC(CCN1CCc2nc(-c3ccccc3)c(-c3ccccc3)cc2C1)=NO[C@H](C)c1cn([C@H](CO)Cc2ccccc2)nn1 | -0.11 | 0.575 | -0.0569 | -0.332 | -0.54 | 0.164 | 0.299 | -0.327 (inactive) | -0.125 | -0.13
17 | CC(C)CON=C1C[C@@H](O)[C@@H](O)[C@@H]2[C@@H]3C(=O)N(c4ccc(F)cc4F)C(=O)[C@@H]3CC[C@@H]12 | -0.527 | 0.118 | -0.0502 | 0.345 | 0.429 | 0.984 | 0.557 | 0.581 (inactive) | 0.283 | -0.0994
18 | CCN1C(=O)[C@H]2[C@H]3[C@H](O)[C@H](O)CC(=NO[C@@H]4O[C@H](CO)[C@@H](O)[C@H](O)[C@H]4O)[C@H]3CC[C@H]2C1=O | -0.396 | 1.06 | -0.138 | 0.235 | 1 | 0.259 | 0.108 | -1.07 (inactive) | 0.293 | 0.0274
19 | CCN1C(=O)[C@H]2[C@H]3[C@H](O)[C@H](O)CC(=NO[C@@H](C)c4cc(-c5c(C)cc(C)cc5C)no4)[C@@H]3CC[C@H]2C1=O | -0.558 | 1.13 | -0.0243 | 0.624 | 0.817 | 1.08 | 1.04 | 0.998 (inactive) | 0.544 | -0.225
20 | O=C1[C@H]2CCn3c(=O)n(-c4ccccc4)c(=O)n3[C@H]2[C@H](O)[C@@H]2O[C@H]12 | -0.561 | -0.0619 | -0.0667 | 0.328 | 0.164 | 1.63 | -0.125 | -0.217 (inactive) | -0.0545 | -0.305
21 | CO[C@H]1C[C@@H]2C[C@H](O)CC(CC(=O)O[C@@H](C=CCC(C)C)C[C@@H]3CC[C@H](C)[C@@H](C1)O3)O2 | -0.479 | 0.613 | -0.0442 | 0.365 | 1.03 | -0.33 | 0.661 | 0.0521 (inactive) | 0.36 | -0.226
22 | CCOC(=O)[C@H](Cc1ccccc1)NC(=O)CCC1CC(OC(=O)NCCc2ccc(F)cc2)CC2(CCCC(COC(=O)NCCOc3ccccc3)O2)O1 (stereo not given in full) | -0.493 | 1.34 | -0.129 | 0.813 | 1.17 | 0.843 | 1.03 | -0.997 (inactive) | 0.564 | 0.162
23 | COC(=O)CC=C[C@@H](C)[C@@H](C=NOC(C)CN1CCCc2nc(C)c(C)cc21)NS(=O)(=O)c1ccc(C)cc1 (stereo not given in full) | -0.0882 | 0.296 | -0.0202 | 0.469 | 0.699 | 0.257 | 0.665 | 0.562 (inactive) | 0.316 | 0.809
24 | COC(=O)C1=C(C)N(Cc2ccccc2)C2=C3C(=O)OCC[C@@H]3[C@@](O)(C(=O)OC)C(=O)N2[C@@H]1c1ccccc1 | -0.69 | -0.0402 | -0.118 | 0.495 | 0.346 | -0.143 | 0.0271 | 0.245 (inactive) | -0.0464 | 0.0139
25 | CCOC(=O)[C@H](CC(C)C)NC(=O)CCC1CC(OC(=O)NCCc2ccc(F)cc2)CC2(CCCC(COC(=O)NCc3cccc4ccccc34)O2)O1 (stereo not given in full) | -0.249 | 0.685 | -0.195 | 0.162 | 0.401 | 0.0303 | 0.76 | 1.95 (inactive) | 0.748 | -0.134
26 | CCc1cc2c(nc1CC)CCN(CCC(C)=NOC(C)CN1CCCCc3nc(C)c(C)cc31)C2 (stereo not given) | -0.154 | 1.24 | -0.073 | 0.541 | 1.11 | 0.946 | 1.07 | 0.795 (inactive) | 0.544 | -0.174
27 | CCOC(=O)[C@H](Cc1ccccc1)NC(=O)CCC1CC(OC(=O)NCc2cccc3ccccc23)CC2(CCCC(COC(=O)NCCOc3ccccc3)O2)O1 (stereo not given in full) | -0.591 | 0.618 | -0.105 | 0.133 | 0.863 | 0.972 | 0.898 | 0.688 (inactive) | 0.214 | 0.204
28 | CO[C@@H](C(C)C)[C@@H](C)C1OC(=O)CC1O (stereo not given in full) | -0.156 | -0.126 | -0.15 | 0.0406 | -0.402 | -0.361 | 0.625 | 0.35 (inactive) | -0.192 | -0.0193
29 | C[C@@H]1CC[C@@H](C(=O)O)N[C@H]1c1cccc(N2CCOCC2)c1 | -0.406 | 0.179 | -0.0428 | 0.268 | 0.887 | 0.0719 | 0.251 | -1.79 (inactive) | 0.253 | -0.134
30 | COC(=O)[C@H](C)NC(=O)CCC1CC(OC(=O)NCc2cccc3ccccc23)CC2(CCCC(COC(=O)NCc3ccccc3)O2)O1 (stereo not given in full) | -0.425 | -0.261 | 0.026 | 0.329 | 1.39 | 0.853 | 0.78 | 2.13 (inactive) | 0.2 | -0.374
